In PubChem BioAssay (NCATS):
Records with an inconclusive call do not appear. Calls of active or inactive are those of the source. Unless noted, calls come from the whole dose curve. Peptide text beside a SMILES is read from it.

What was measured:
[1] = qHTS for Inhibitors of the Functional Ribonucleoprotein Complex (vRNP) of Lassa (LASV) Arenavirus: LASV Primary Screen - GLuc reporter signal (AID 1347082; calls by dose curve; tested in HEK293 reporter line; note: nearly all actives have a fitted effect of over 60% in size)
[2] = qHTS for Inhibitors of the Functional Ribonucleoprotein Complex (vRNP) of Lassa (LASV) Arenavirus: Viability assay - alamar blue signal for LASV Primary Screen (AID 1347083; calls by dose curve; tested in HEK293 reporter line; note: nearly all actives have a fitted effect of over 80% in size)
[3] = qHTS for Inhibitors of the Functional Ribonucleoprotein Complex (vRNP) of Lymphocytic Choriomeningitis Arenaviruses (LCMV): Viability assay - alamar blue signal for LCMV Primary Screen (AID 1347085; calls by dose curve; tested in HEK293 reporter line; note: nearly all actives have a fitted effect of over 80% in size)
[4] = target: Nucleoprotein (Lymphocytic choriomeningitis virus (strain Armstrong)) (UniProt P09992); experiment: qHTS for Inhibitors of the Functional Ribonucleoprotein Complex (vRNP) of Lymphocytic Choriomeningitis Arenaviruses (LCMV): LCMV Primary Screen - GLuc reporter signal (AID 1347086); note: nearly all actives have a fitted effect of over 70% in size
Sequence of Nucleoprotein (Lymphocytic choriomeningitis virus (strain Armstrong)) (P09992 whole entry, looked up): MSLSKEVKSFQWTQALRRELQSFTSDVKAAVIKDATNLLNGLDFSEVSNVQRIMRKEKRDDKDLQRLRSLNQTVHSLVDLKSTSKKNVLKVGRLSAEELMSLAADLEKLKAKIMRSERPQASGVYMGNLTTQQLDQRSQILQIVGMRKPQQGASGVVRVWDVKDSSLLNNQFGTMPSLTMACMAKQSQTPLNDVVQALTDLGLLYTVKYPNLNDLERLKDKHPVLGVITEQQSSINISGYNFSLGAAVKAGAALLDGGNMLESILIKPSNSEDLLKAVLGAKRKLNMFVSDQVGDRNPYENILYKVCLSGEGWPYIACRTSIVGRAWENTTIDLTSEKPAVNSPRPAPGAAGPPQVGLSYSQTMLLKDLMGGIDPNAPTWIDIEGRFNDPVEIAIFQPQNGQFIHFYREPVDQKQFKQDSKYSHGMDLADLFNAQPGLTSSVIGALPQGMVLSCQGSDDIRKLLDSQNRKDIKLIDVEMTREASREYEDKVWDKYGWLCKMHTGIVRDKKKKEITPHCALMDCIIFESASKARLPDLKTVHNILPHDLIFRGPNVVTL

Measured: Potency
Note: series mostly up to about 57 µM.

CC1(C)OC(=O)NC1=O
inactive: all assays above

CC(=O)CC(c1ccc([N+](=O)[O-])cc1)c1c(O)c2ccccc2oc1=O (centres undefined)
inactive: all assays above

c1ccc2sc(SN3CCOCC3)nc2c1
inactive: all assays above

Oc1ccccc1-c1nnco1
inactive: all assays above

Cc1ncc(CO)c(C=O)c1O
inactive: all assays above

NCC(=O)CCC(=O)O
inactive: all assays above

CN1C[C@@H]2C[C@H]1CN2c1cc2c(cc1F)c(=O)c(C(=O)O)cn2C1CC1
inactive: all assays above

NC(=O)NS(=O)(=O)c1ccc(N)cc1
inactive: all assays above

C[C@H](CS)C(=O)N1CCC[C@H]1C(=O)O
inactive: all assays above

NC(CS)C(=O)O (centres undefined)
inactive: all assays above

CC(=O)NCc1c(I)c(NC(C)=O)c(I)c(C(=O)O)c1I
inactive: all assays above

CCNC(=O)[C@@H]1CCCN1C(=O)[C@H](CCCN=C(N)N)NC(=O)[C@H](CC(C)C)NC(=O)CNC(=O)[C@H](Cc1ccc(O)cc1)NC(=O)[C@H](CO)NC(=O)[C@H](Cc1c[nH]c2ccccc12)NC(=O)[C@H](Cc1cnc[nH]1)NC(=O)[C@@H]1CCC(=O)N1 (HELM PEPTIDE1{[Glp].H.W.S.Y.G.L.R.P.[CCN[*:1]]}$$$$V2.0)
inactive: all assays above

CNC(=O)c1c(I)c(NC(C)=O)c(I)c(C(=O)O)c1I
inactive: all assays above

N=C(N)N
inactive: all assays above

Cc1nc(-c2ccc(Cl)cc2)oc1COC(C)(C)C(=O)O
inactive: all assays above

CNCc1ccccc1
inactive: all assays above

O=c1[nH]c(=O)n([C@H]2C[C@H](O)[C@@H](CO)O2)cc1Br
inactive: all assays above

Cc1cc(O)cc(C)c1Cl
inactive: all assays above

O=c1[nH]cnc2[nH]ncc12
inactive: all assays above

NC(N)=Nc1nc(CSCC/C(N)=N/S(N)(=O)=O)cs1
inactive: all assays above

COc1ccc(O)cc1
inactive: all assays above

CC(C)(C(=O)c1cccnc1)c1cccnc1
inactive: all assays above

CC(C)(Oc1ccc(Cl)cc1)C(=O)OCCCOC(=O)C(C)(C)Oc1ccc(Cl)cc1
inactive: all assays above

CC(CSC(=O)c1ccccc1)C(=O)N1C[C@@H](Sc2ccccc2)C[C@H]1C(=O)O (some centres undefined)
inactive: all assays above

CC(=O)NCCCCCC(=O)O
inactive: all assays above

OC1(c2ccccc2)CCNCC1
inactive: all assays above

OCc1cccnc1
inactive: all assays above

O=C(O)[C@@H]1[C@H]2C[C@H]3c4[nH]c5ccccc5c4CCN3C[C@@H]2CC[C@@H]1O
inactive: all assays above

NC(=O)N1c2ccccc2C=Cc2ccccc21
inactive: all assays above

CC1(COc2ccc(CC3SC(=O)NC3=O)cc2)CCCCC1 (centres undefined)
inactive: all assays above

Clc1cccc(C(c2ccc3nc[nH]c3c2)n2ccnc2)c1 (centres undefined)
inactive: all assays above

CC1(C)OC[C@@H]2O[C@@]3(C(=O)O)OC(C)(C)O[C@H]3[C@@H]2O1
inactive: all assays above

CCN(CC)C(=O)c1ccc(O)c(OC)c1
inactive: all assays above

CC[C@H]1OC(=O)[C@H](C)[C@@H](O[C@H]2C[C@@](C)(OC)[C@@H](O)[C@H](C)O2)[C@H](C)[C@@H](O[C@@H]2O[C@H](C)C[C@H](N(C)C)[C@@H]2O)[C@](C)(O)C[C@@H](C)CN(C)[C@H](C)[C@@H](O)[C@]1(C)O
inactive: all assays above

CNC[C@H](O)[C@@H](O)[C@H](O)[C@H](O)CO
inactive: all assays above

CCN(CC)C(=O)/C(C#N)=C/c1cc(O)c(O)c([N+](=O)[O-])c1
inactive: all assays above

Nc1ncnc2nc[nH]c12
inactive: all assays above

Cc1c(I)c(=O)n(-c2ccccc2)n1C
inactive: all assays above

O=S(=O)(O)c1ccc(O)cc1
inactive: all assays above

COC(=O)c1cc(Cl)ccc1OC
inactive: all assays above

CC(CCc1ccc2c(c1)OCO2)NN (centres undefined)
inactive: all assays above

CCCCCCCC/C=C/C(=O)O
inactive: all assays above

O=C(OCCN1CCOCC1)c1cccnc1Nc1cccc(C(F)(F)F)c1
inactive: all assays above

COC(=O)/C=C\C(=O)OC
inactive: all assays above

CC(=O)N(CC(O)CO)c1c(I)c(C(=O)NCCO)c(I)c(C(=O)NCC(O)CO)c1I (centres undefined)
inactive: all assays above

O=P(O)(O)OCC(O)CO (centres undefined)
inactive: all assays above

Oc1c(Br)cc(Br)c2cccnc12
inactive: all assays above

O=S(=O)(O)c1cc(I)c(O)c2ncccc12
inactive: all assays above

CC(CN(C)C)C(C)(O)Cc1ccc(Cl)cc1 (centres undefined)
inactive: all assays above

CCC1=C(C)CN(C(=O)NCCc2ccc(S(=O)(=O)NC(=O)NC3CCC(C)CC3)cc2)C1=O (centres undefined)
inactive: all assays above

O=C(O)c1cc(O)c(O)c(O)c1
inactive: all assays above

O=C(O)Cc1cccc2ccccc12
inactive: all assays above

Clc1cccc(Cl)c1NC1=NCCN1
inactive: all assays above

CC(C)[N+](C)(C)CC(O)COc1cccc2ccccc12 (centres undefined)
inactive: all assays above

CCN(CC)CC#CCOC(=O)C(O)(c1ccccc1)C1CCCCC1 (centres undefined)
inactive: all assays above

NCCCNCCSP(=O)(O)O
inactive: all assays above

Cc1ccc(C(=O)c2ccc(CC(=O)O)n2C)cc1
inactive: all assays above

CS(=O)(=O)c1ccc([C@@H](O)[C@@H](CO)NC(=O)C(Cl)Cl)cc1
inactive: all assays above

Nc1ccc(S(=O)(=O)Nc2ccc(Cl)nn2)cc1
inactive: all assays above

CC(=O)N(CC(O)CO)c1c(I)c(C(=O)NCC(O)CO)c(I)c(C(=O)NCC(O)CO)c1I (centres undefined)
inactive: all assays above

O=C(c1ccccc1)c1ccccc1
inactive: all assays above

N[C@@H](Cc1cc(I)c(Oc2ccc(O)c(I)c2)c(I)c1)C(=O)O
inactive: all assays above

O=C1CCCc2c(O)cccc21
inactive: all assays above

O=S(=O)(O)CCS
inactive: all assays above

C[C@@H]1C[C@H]2[C@@H]3C[C@H](F)C4=CC(=O)C=C[C@]4(C)[C@@]3(F)[C@@H](O)C[C@]2(C)[C@@]1(O)C(=O)CO
inactive: all assays above

CC(=O)[C@H]1CC[C@H]2[C@@H]3C[C@H](C)C4=CC(=O)CC[C@]4(C)[C@H]3[C@@H](O)C[C@]12C
inactive: all assays above

CCS(=O)(=O)c1ccc(OC)c(C(=O)OC)c1
inactive: all assays above

CO[C@]12C[C@@H](COC(=O)c3cncc(Br)c3)CN(C)[C@@H]1Cc1cn(C)c3cccc2c13
inactive: all assays above

CO/N=C(/C(=O)N[C@@H]1C(=O)N2C(C(=O)[O-])=C(C[n+]3ccn4ncccc43)CS[C@H]12)c1nsc(N)n1
inactive: all assays above

O=C(O)Cc1sc(-c2ccccc2)nc1-c1ccc(Cl)cc1
inactive: all assays above

O=C(Cn1ccnc1[N+](=O)[O-])NCc1ccccc1
inactive: all assays above
